Inconclusive results are not listed. Where a call stands in place of a potency, no number is given. Active and inactive are the calls of the source. Calls come from the whole dose curve; as a rule, active = well fitted activation curve with a large enough effect; inconclusive = small, poorly fitted or top-dose-only effect; inactive = no such curve, though single readings can be large or run the other way.
Experiment: qHTS Assay for NPC1 Promoter Activators: Hit Validation Using Renila Luciferase Read-Out for NPC1
Details: Huh7 NPC1 promoter-luciferase reporter, luminescence, 24 h; series mostly up to 76.9 µM
Text: Niemann Pick Type C (NPC) is a rare neurodegenerative lipidosis that is characterized by lipid storage in the endosomal/lysosomal system. Treatment modalities for this devastating disease are currently non-existent due to the severe obstacles associated with accessing the central nervous system with proteins or genes. The majority of mutations causing NPC disease are missense mutations that are distributed throughout the length of the NPC1 protein, with the most prevalent being the I1061T allele. Although NPC1 mutant proteins may be functional, they are typically trapped in the ER due to misfolding. […] We have developed and optimized a cell based renilla luciferase reporter assay in 1536 well format for the identification of up-regulators of the mutant Rab9 promoter. This assay presents data on the validation of hits from the primary screen, which used a firefly luciferase read-out. NIH Chemical Genomics Center [NCGC] NIH Molecular Libraries Probe Production centers Network [MLPCN] MLPCN Grant: MH089375 Assay Submitter (PI): Yiannis A. Ioannou
Huh7 cells stably expressing NPC promoter-luciferase will be seeded at 1,500 cells/well in 5 uL in 1,536-well white opaque plates with 23 nL/well of compound in DMSO solution. The assay plates will be incubated at 37 deg C for 24 hours, after which 3 uL/well BriteLite plus luciferase detection reagent mixture (Perkin Elmer) will be added. Luminescence signal will be measured in a ViewLux plate reader (Perkin Elmer) after a 10 minute incubation at the room temperature.
Potency is the fitted concentration of half-maximal effect.

**Q.** Which Potency does the source give for `COc1cccc(C2Nc3ccccc3NC3=C2C(=O)CC(C)(C)C3)c1` (stereo not given) here?
**A.** inactive

**Q.** Which Potency does the source give for `Nc1nc(SCCO)[nH]c(=O)c1NC(=O)c1ccco1` here?
**A.** inactive

**Q.** With `Cc1ccc(S(=O)(=O)/N=C(/Nc2ccccn2)c2ccc(Cl)cc2)cc1` as the compound, how does the Potency read?
**A.** 11.6 µM (active)

**Q.** With `Cc1nc(-c2ccccn2)sc1C(=O)Nc1ccc(F)cc1F` as the compound, how does the Potency read?
**A.** inactive

**Q.** Which Potency does the source give for `CC1(C)CC(=O)c2c(O)c(-c3ccccc3)c(=O)n(-c3ccccc3)c2C1` here?
**A.** inactive

**Q.** With `Cc1cc(C)cc(N(CC(=O)NC2CCCC2)C(=O)CNC(=O)c2ccco2)c1` as the compound, how does the Potency read?
**A.** inactive

**Q.** For `N#C/C(=N\Nc1ccc(Cl)cc1)C(=N)N1CCCCC1`, which Potency is on record?
**A.** inactive

**Q.** Which Potency does the source give for `COc1cccc(C(C(=O)NC2CCCC2)N(CCC(C)C)C(=O)CCC(=O)Nc2cc(C)on2)c1` (stereo not given) here?
**A.** inactive

**Q.** With `COc1ccc(/C=C\C(=O)c2c(O)ccc3c(C)cc(=O)oc23)cc1OC` as the compound, how does the Potency read?
**A.** inactive

**Q.** With `CCCCCCOc1ccc(OC(=O)c2cccnc2)cc1` as the compound, how does the Potency read?
**A.** 1.84 µM (active)

**Q.** Which Potency does the source give for `COc1cccc(NC(=O)CN2C(=O)CSc3ccc(S(=O)(=O)N4CCC(C)CC4)cc32)c1` here?
**A.** inactive

**Q.** For `OCCC1CN(Cc2nc3ccccc3s2)CCN1C1CCCC1` (stereo not given), which Potency is on record?
**A.** inactive

**Q.** With `CC(=O)Nc1nnc(SCC(=O)NCCOc2ccccc2)s1` as the compound, how does the Potency read?
**A.** inactive

**Q.** For `COc1ccccc1NC(=S)NCc1ccc(Cl)cc1`, which Potency is on record?
**A.** inactive

**Q.** Which Potency does the source give for `CCOC(=O)CSc1nc2cc3c(cc2cc1C#N)OCO3` here?
**A.** inactive

**Q.** For `CC1=C(C(=O)OC2CCCC(C)C2)C(c2ccccc2)NC(=O)N1` (stereo not given), which Potency is on record?
**A.** inactive

**Q.** With `Cc1ccc(NC(=O)Nc2cccc3ccccc23)cc1` as the compound, how does the Potency read?
**A.** inactive

**Q.** With `O=CN1CCN(C(=O)c2ccccc2Cl)CC1` as the compound, how does the Potency read?
**A.** inactive

**Q.** For `CC(Sc1nnc(C(F)(F)F)n1C)C(=O)Nc1ccc(S(N)(=O)=O)cc1` (stereo not given), which Potency is on record?
**A.** inactive

**Q.** Which Potency does the source give for `CC(=O)c1c(C)[nH]c(C(=O)Nc2cccc(S(=O)(=O)N(C)C)c2)c1C` here?
**A.** 23.2 µM (active)

**Q.** Which Potency does the source give for `CCCCc1cc(=O)oc2cc(OCC(=O)N3CCOCC3)ccc12` here?
**A.** inactive

**Q.** With `O=C(CSc1nnc(-c2ccccn2)o1)Nc1ccccc1F` as the compound, how does the Potency read?
**A.** inactive

**Q.** With `O=C(NNC(=O)C1COc2ccccc2O1)c1ccccc1O` (stereo not given) as the compound, how does the Potency read?
**A.** inactive

**Q.** Which Potency does the source give for `COc1ccc([N+](=O)[O-])cc1COc1ccc2c(-c3ccccc3)cc(=O)oc2c1` here?
**A.** 1.46 µM (active)

**Q.** For `O=C(CCCn1c(=O)oc2ccccc21)N1CCN(c2ccccn2)CC1`, which Potency is on record?
**A.** inactive

**Q.** With `O=C(C[N+]1(CC#Cc2ccccc2)CCCCC1)c1ccccc1` as the compound, how does the Potency read?
**A.** inactive

**Q.** For `Cc1c(C(O)CN2CCN(Cc3ccc4c(c3)OCO4)CC2)c2ccccc2n1C` (stereo not given), which Potency is on record?
**A.** inactive

**Q.** Which Potency does the source give for `Cc1ccc(CNC(=O)Nc2ccc(C)cc2)cc1` here?
**A.** inactive

**Q.** With `CC(=O)Nc1ccc(-c2csc(Nc3ncccn3)n2)cc1` as the compound, how does the Potency read?
**A.** inactive

**Q.** With `Cc1ccc(S(=O)(=O)N2CCN(c3cnn(C)c(=O)c3Cl)CC2)cc1` as the compound, how does the Potency read?
**A.** inactive

**Q.** Which Potency does the source give for `CCOc1cc(C2C(C#N)=C(N)Oc3n[nH]c(C)c32)ccc1OCCN1CCOCC1` (stereo not given) here?
**A.** inactive

**Q.** With `CC(C)(C)C(=O)N/C(N)=N/c1nc2ccccc2o1` as the compound, how does the Potency read?
**A.** inactive

**Q.** For `O=C(CCCN1C(=O)C(c2ccccc2)Oc2cccnc21)Nc1ccccc1Cl` (stereo not given), which Potency is on record?
**A.** inactive

**Q.** Which Potency does the source give for `O=C(CN1C(=O)COc2ccc(Cl)cc21)NCC1CCCO1` (stereo not given) here?
**A.** inactive

**Q.** With `Nc1ccc(C(=O)Nc2ccccc2N)cc1` as the compound, how does the Potency read?
**A.** 16.4 µM (active)

**Q.** Which Potency does the source give for `Cn1c(SCc2ccccc2)nnc1-c1cnccn1` here?
**A.** inactive

**Q.** Which Potency does the source give for `Cc1ccc2c(c1)sc1nc(=O)n(-c3ccccc3)c(=O)n12` here?
**A.** inactive

**Q.** With `O=C(CSc1nnc(Cc2cc(=O)[nH]c(=O)[nH]2)n1-c1ccc(Cl)cc1)NC1CCCC1` as the compound, how does the Potency read?
**A.** inactive

**Q.** With `O=C(CSc1nnc(-c2ccccn2)o1)Nc1ccccc1Cl` as the compound, how does the Potency read?
**A.** inactive

**Q.** With `O=C(NC1CCCC1)C(c1ccc(F)cc1)N(C(=O)c1csnn1)c1ccccc1` (stereo not given) as the compound, how does the Potency read?
**A.** inactive
